Experimental data as given in the supplement of paper PMC10849652.
Targets with a hit are over-represented here; the source holds about 7,900 in all. About 0.6% of all pairs of compound and target were hits.

Assays:
Assay in all cases: log2 fold change, soluble protein after heating vs DMSO (PISA); higher = thermal stabilisation; K562 cells, 10 uM, 30 min; active = over 0.2 and 3.5 SD of the protein, either way, in both replicates (recomputed)
erlotinib = compound: C#Cc1cccc(Nc2ncnc3cc(OCCOC)c(OCCOC)cc23)c1 [erlotinib]
In short: (§1)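 Aliquots of K562 cells (2×10^6 cells/mL) treated with 10 μM compound for 30 min were heated for 3 min over 48°C-58°C. After pooling and extraction in PBS with 0.5% NP-40 at 4°C, soluble protein from a 21,000xg, 90 min spin was quantified by TMTpro 16plex LC-MS/MS with channel sums equalised. Thermal stability is expressed against control samples, from duplicates, as a log2 fold change.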

[1] = compound: C/C(=N\NC(=O)C1=CC(=CC=C1)S(=O)(=O)N2CCOCC2)/C3=C(C=CC(=C3)Cl)O
In short: as §1

[2] = compound: C1=CC(=C(C=C1Cl)C2=NC3=NC=CN=C3C(=N2)NC4=CC=NC=C4)F
In short: as §1

[3] = compound: C1=CC(=CC=C1C2=NC3=C(N2)C=C(C=C3)C(=O)N)OC4=CC=C(C=C4)Cl
In short: as §1

[4] = compound: C1=CC2=C(C=CC(=C2)/C=C\3/C(=O)NC(=NCC4=CC=CS4)S3)N=C1
In short: as §1

[5] = compound: C1=CC2=NC=CN=C2C=C1/C=C/3\C(=O)NC(=O)S3
In short: as §1

[6] = compound: C1=CC=C(C=C1)C2=NC(=C(N2)C3=CC=NC=C3)C4=CC(=C(C=C4)Cl)O
In short: as §1

[7] = compound: C1=CC=C2C(=C1)C3=NNC4=CC=CC(=C43)C2=O
In short: as §1

[8] = compound: C1CCN(C1)C(=O)NC2=CC=CC(=C2)NC3=NC=C(C(=N3)NCCC4=CN=CN4)Br
In short: as §1

[9] = compound: C1CN(CCC1(CC2=CC=C(C=C2)Cl)N)C3=NC=NC4=C3C=CN4
In short: as §1

Measured: log2 fold change

NA, A0A096LPI6
inactive: erlotinib -0.009 | [1] -0.009 | [2] 0.047 | [3] 0.02 | [4] -0.051 | [5] 0.04 | [6] 0.023 | [7] -0.004 | [8] 0.008 | [9] 0.035

NCOA7 (UniProt Q8NI08)
inactive: erlotinib -0.027 | [1] 0.063 | [2] -0.047 | [3] 0.004 | [4] 0.07 | [5] -0.048 | [6] 0.014 | [7] 0.011 | [8] 0.024 | [9] 0.045

NUP98 (UniProt P52948)
Sequence of UniProt P52948 (P52948 whole entry, looked up): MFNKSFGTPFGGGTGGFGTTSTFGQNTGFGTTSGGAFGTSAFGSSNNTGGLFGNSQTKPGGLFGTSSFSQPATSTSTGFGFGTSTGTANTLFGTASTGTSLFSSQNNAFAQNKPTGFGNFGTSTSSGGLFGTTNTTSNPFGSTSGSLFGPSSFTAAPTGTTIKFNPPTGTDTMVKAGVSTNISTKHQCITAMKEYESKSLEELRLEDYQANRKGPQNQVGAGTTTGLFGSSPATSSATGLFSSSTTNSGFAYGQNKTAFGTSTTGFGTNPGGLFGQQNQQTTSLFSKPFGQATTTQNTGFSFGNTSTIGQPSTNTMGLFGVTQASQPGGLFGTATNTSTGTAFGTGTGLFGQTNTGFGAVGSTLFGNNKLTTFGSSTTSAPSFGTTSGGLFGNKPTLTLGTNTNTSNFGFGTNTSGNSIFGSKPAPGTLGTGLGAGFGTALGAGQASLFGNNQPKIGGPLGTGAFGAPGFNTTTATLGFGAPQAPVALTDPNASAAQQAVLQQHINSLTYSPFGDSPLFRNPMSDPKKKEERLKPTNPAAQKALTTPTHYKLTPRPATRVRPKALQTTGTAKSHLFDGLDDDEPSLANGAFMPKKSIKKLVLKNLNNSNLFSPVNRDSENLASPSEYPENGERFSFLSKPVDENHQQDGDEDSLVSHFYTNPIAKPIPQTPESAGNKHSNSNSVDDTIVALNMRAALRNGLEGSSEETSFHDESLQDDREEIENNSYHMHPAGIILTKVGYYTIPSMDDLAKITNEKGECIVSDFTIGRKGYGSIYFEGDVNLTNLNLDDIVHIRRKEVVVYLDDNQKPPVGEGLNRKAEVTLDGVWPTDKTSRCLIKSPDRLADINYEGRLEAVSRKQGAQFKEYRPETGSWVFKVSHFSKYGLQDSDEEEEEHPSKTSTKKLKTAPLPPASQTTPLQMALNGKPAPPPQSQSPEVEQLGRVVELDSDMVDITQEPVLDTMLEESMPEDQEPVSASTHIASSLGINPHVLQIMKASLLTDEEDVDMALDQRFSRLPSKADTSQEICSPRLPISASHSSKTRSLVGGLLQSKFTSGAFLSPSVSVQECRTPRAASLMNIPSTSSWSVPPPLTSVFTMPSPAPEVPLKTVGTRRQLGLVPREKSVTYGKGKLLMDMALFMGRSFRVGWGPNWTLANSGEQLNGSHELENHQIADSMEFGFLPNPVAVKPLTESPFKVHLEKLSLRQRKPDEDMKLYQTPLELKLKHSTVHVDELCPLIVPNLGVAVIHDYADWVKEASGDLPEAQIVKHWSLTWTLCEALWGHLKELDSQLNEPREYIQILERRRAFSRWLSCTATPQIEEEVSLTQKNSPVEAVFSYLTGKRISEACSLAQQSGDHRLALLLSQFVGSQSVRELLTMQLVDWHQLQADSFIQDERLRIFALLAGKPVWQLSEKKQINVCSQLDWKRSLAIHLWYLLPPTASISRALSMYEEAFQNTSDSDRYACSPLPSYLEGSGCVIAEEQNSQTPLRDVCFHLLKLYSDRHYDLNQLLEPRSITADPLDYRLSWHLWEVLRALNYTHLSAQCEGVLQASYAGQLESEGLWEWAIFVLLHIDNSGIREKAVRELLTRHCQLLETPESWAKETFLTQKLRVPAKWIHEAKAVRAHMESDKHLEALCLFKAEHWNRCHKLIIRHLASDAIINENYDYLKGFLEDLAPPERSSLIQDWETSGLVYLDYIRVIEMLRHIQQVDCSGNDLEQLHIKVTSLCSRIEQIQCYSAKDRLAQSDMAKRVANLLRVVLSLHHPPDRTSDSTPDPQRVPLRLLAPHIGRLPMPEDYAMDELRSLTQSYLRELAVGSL
inactive: erlotinib 0.063 | [1] 0.01 | [2] -0.085 | [3] -0.013 | [4] -0.011 | [5] 0.035 | [6] -0.015 | [7] -0.217 | [8] -0.06 | [9] -0.012

NOL7 (UniProt Q9UMY1)
Sequence of UniProt Q9UMY1 (Q9UMY1 whole entry, looked up): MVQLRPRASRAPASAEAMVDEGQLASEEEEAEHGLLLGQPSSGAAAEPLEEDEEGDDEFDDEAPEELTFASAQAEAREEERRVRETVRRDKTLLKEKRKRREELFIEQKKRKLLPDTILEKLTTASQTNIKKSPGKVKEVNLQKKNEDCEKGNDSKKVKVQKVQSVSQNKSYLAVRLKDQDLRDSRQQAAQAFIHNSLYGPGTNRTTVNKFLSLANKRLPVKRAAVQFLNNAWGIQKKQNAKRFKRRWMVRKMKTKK
inactive: erlotinib -0.151 | [1] -0.208 | [3] 0.005 | [4] -0.179 | [5] 0 | [6] -0.071 | [7] -0.058 | [8] 0.045 | [9] -0.189
active: [2] -0.728

OAT (UniProt P04181)
inactive: erlotinib 0.063 | [1] 0.099 | [2] 0.045 | [3] -0.091 | [4] 0.042 | [5] -0.151 | [6] -0.183 | [7] -0.001 | [8] -0.037 | [9] -0.023

NMT2 (UniProt O60551)
active: [9] -0.369
inactive: erlotinib 0.028 | [1] 0.031 | [2] 0.007 | [3] 0.004 | [4] 0.062 | [5] 0.032 | [6] -0.043 | [7] 0.021 | [8] 0.041

MRPS27 isoform 2 (UniProt Q92552)
inactive: erlotinib -0.044 | [1] -0.058 | [2] 0.018 | [3] 0.061 | [4] 0.056 | [5] 0.024 | [6] 0.074 | [7] 0.086 | [8] -0.048 | [9] -0.106

MRPS6 (UniProt P82932)
inactive: erlotinib 0.001 | [1] 0.006 | [2] 0.006 | [3] 0.088 | [4] 0.01 | [5] 0.112 | [6] 0.128 | [7] 0.079 | [8] -0.039 | [9] -0.093

MPP1 (UniProt Q00013)
Sequence of UniProt Q00013 (Q00013 whole entry, looked up): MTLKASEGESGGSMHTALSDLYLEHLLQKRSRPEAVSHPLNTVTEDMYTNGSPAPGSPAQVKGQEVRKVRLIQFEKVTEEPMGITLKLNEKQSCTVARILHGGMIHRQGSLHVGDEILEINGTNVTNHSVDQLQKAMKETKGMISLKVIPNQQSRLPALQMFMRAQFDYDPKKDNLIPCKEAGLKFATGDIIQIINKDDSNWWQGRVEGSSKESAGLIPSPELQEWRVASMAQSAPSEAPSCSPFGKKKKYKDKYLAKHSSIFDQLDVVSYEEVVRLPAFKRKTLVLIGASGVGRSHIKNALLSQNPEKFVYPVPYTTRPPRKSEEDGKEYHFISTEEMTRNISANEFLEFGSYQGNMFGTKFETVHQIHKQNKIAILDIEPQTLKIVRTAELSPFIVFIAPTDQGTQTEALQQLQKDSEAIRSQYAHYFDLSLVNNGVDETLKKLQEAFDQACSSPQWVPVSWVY
inactive: erlotinib 0.083 | [1] 0.098 | [2] 0.027 | [3] 0.016 | [4] 0.004 | [5] -0.001 | [6] 0.012 | [7] 0.033 | [8] -0.048 | [9] -0.019

NSMCE4A (UniProt Q9NXX6)
Sequence of UniProt Q9NXX6 (Q9NXX6 whole entry, looked up): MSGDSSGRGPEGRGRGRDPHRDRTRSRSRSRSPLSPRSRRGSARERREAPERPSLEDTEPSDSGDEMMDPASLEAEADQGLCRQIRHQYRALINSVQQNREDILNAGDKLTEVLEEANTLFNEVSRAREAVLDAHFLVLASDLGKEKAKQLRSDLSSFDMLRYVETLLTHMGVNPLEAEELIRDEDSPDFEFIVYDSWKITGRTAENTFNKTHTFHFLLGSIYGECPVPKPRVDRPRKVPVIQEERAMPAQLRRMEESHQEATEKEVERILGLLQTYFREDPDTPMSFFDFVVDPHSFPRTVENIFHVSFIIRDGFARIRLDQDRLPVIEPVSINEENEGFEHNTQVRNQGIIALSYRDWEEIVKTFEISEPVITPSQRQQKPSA
inactive: erlotinib -0.044 | [1] 0.028 | [2] -0.002 | [3] 0.072 | [4] 0.182 | [5] -0.138 | [6] -0.031 | [7] -0.192 | [8] 0.056 | [9] 0.117

MRPS17 (UniProt Q9Y2R5)
inactive: erlotinib -0.034 | [1] -0.019 | [2] -0.125 | [3] 0.142 | [4] -0.062 | [5] 0 | [6] 0.042 | [7] 0.088 | [8] -0.014 | [9] -0.126

MTHFS (UniProt P49914)
Sequence of UniProt P49914 (P49914 whole entry, looked up): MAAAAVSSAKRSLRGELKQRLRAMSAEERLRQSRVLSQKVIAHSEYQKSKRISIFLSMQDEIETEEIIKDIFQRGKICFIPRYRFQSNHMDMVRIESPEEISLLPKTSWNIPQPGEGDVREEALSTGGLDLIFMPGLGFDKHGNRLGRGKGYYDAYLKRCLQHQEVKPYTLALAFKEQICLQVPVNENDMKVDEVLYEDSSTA
inactive: erlotinib 0.01 | [1] 0.062 | [2] 0.055 | [3] -0.003 | [4] 0.034 | [5] -0.024 | [6] 0.026 | [7] 0.083 | [8] -0.014 | [9] -0.12

NUP160 (UniProt Q12769)
inactive: erlotinib 0.001 | [1] 0.022 | [2] 0.01 | [3] -0.024 | [4] -0.006 | [5] 0.045 | [6] -0.017 | [7] -0.091 | [8] -0.085 | [9] -0.025

NCOR1 (UniProt O75376)
inactive: erlotinib -0.057 | [1] 0.021 | [2] -0.034 | [3] 0.041 | [4] 0.08 | [5] 0.026 | [6] 0.044 | [7] -0.21 | [8] -0.055 | [9] -0.051

MRPS35 (UniProt P82673)
inactive: erlotinib -0.068 | [1] -0.028 | [2] -0.048 | [3] 0.14 | [4] 0.003 | [5] -0.043 | [6] 0.022 | [7] 0.096 | [8] 0.042 | [9] -0.08

NSUN2 (UniProt Q08J23)
Sequence of UniProt Q08J23 (Q08J23 whole entry, looked up): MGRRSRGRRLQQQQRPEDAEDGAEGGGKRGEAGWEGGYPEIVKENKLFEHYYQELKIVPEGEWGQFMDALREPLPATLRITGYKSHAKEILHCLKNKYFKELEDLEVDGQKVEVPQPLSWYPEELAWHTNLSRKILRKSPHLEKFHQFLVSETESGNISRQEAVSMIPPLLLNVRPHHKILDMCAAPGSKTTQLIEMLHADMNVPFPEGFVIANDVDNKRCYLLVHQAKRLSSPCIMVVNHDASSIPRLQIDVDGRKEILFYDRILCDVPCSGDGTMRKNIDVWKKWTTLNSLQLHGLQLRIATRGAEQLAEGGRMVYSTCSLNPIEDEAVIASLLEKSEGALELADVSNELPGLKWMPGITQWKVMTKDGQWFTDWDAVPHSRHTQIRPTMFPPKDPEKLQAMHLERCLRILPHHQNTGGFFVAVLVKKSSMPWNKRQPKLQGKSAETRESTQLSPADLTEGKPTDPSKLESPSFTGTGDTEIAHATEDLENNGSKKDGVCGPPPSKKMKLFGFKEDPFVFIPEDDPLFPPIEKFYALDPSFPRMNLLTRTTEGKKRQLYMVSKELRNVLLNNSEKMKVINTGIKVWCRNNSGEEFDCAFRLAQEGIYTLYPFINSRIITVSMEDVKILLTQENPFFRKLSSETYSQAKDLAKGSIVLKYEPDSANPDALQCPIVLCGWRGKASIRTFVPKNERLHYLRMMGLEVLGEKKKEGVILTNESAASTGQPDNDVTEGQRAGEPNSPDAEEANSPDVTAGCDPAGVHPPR
inactive: erlotinib -0.017 | [1] 0.137 | [2] -0.002 | [3] 0.038 | [4] -0.018 | [5] 0.006 | [6] -0.052 | [7] -0.112 | [8] -0.067 | [9] 0.064

MTOR (UniProt P42345)
inactive: erlotinib 0.015 | [1] 0.041 | [2] 0.021 | [3] -0.011 | [4] 0.036 | [5] 0.047 | [6] 0.034 | [7] -0.004 | [8] 0.065 | [9] -0.03

NUMB (UniProt P49757)
inactive: erlotinib 0.016 | [1] -0.012 | [2] -0.048 | [3] 0.018 | [4] -0.001 | [5] 0.044 | [6] -0.004 | [7] -0.009 | [8] -0.087 | [9] 0.021

NUP85 (UniProt Q9BW27)
Sequence of UniProt Q9BW27 (Q9BW27 whole entry, looked up): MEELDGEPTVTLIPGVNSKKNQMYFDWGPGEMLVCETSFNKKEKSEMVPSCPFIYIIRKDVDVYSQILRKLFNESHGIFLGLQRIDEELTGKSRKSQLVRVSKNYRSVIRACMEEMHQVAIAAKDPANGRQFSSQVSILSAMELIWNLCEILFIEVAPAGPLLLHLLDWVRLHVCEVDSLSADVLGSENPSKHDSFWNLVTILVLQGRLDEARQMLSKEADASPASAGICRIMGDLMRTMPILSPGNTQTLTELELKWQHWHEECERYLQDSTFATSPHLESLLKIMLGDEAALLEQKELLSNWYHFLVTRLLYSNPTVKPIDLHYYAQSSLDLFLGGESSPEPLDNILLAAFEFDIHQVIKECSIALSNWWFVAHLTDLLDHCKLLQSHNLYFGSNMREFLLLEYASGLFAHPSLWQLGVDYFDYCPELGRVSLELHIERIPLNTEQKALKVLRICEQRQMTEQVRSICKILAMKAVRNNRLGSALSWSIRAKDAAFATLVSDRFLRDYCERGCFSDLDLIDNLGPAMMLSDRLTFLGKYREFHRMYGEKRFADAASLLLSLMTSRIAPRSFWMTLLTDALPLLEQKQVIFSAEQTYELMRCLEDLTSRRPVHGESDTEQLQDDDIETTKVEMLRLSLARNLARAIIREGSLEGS
inactive: erlotinib 0.046 | [1] 0.08 | [2] 0.037 | [3] 0.036 | [4] 0 | [5] 0.028 | [6] -0.012 | [7] -0.066 | [8] -0.051 | [9] 0.008

NISCH (UniProt Q9Y2I1)
inactive: erlotinib 0.141 | [1] 0.1 | [2] -0.083 | [3] 0.026 | [4] 0.089 | [5] 0.068 | [6] 0.044 | [7] -0.144 | [8] 0.039 | [9] -0.032

MRPS25 (UniProt P82663)
inactive: erlotinib -0.069 | [1] -0.023 | [2] -0.022 | [3] 0.084 | [4] -0.048 | [5] 0 | [6] 0.083 | [7] 0.061 | [8] -0.036 | [9] -0.068

MRPS18B (UniProt Q9Y676)
inactive: erlotinib 0.026 | [1] 0.101 | [2] -0.051 | [3] 0.124 | [4] 0.03 | [5] 0.034 | [6] 0.027 | [7] 0.119 | [8] 0.079 | [9] -0.119

NCK1 (UniProt P16333)
inactive: erlotinib 0.045 | [1] 0.206 | [2] -0.066 | [3] 0 | [4] 0.179 | [5] -0.019 | [6] -0.084 | [7] 0 | [8] -0.135 | [9] -0.081

NANS (UniProt Q9NR45)
inactive: erlotinib -0.016 | [1] 0.031 | [2] 0.066 | [3] -0.022 | [4] 0.028 | [5] 0.023 | [6] 0.036 | [7] 0.02 | [8] 0.016 | [9] 0.022

NDUFA6 (UniProt P56556)
Sequence of UniProt P56556 (P56556 whole entry, looked up): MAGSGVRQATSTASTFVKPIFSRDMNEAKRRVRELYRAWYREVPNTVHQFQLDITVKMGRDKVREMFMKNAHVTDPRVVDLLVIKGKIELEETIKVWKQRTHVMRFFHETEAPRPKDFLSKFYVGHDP
inactive: erlotinib 0.014 | [1] 0.133 | [2] 0.11 | [3] -0.015 | [4] -0.045 | [5] 0.002 | [6] 0.104 | [7] 0.042 | [8] -0.031 | [9] -0.008

NOSIP (UniProt Q9Y314)
Sequence of UniProt Q9Y314 (Q9Y314 whole entry, looked up): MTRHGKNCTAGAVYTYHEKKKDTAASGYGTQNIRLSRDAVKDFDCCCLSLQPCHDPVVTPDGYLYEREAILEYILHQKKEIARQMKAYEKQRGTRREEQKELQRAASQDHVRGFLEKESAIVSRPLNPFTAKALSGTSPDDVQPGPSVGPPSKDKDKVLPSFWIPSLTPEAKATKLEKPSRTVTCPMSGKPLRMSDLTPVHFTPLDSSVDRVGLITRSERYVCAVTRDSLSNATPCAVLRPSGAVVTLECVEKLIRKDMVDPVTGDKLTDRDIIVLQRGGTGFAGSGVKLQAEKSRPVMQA
inactive: erlotinib 0.062 | [1] 0.16 | [2] 0.049 | [3] -0.05 | [4] -0.041 | [5] 0.039 | [6] -0.033 | [7] -0.03 | [8] -0.234 | [9] -0.249

NBN (UniProt O60934)
inactive: erlotinib 0.064 | [1] 0.087 | [2] 0.06 | [3] 0.033 | [4] 0.005 | [5] 0.028 | [6] 0.012 | [7] 0.002 | [8] -0.029 | [9] 0.037

MRPS2 (UniProt Q9Y399)
inactive: erlotinib 0.004 | [1] -0.064 | [2] -0.083 | [3] 0.052 | [4] 0.093 | [5] 0.01 | [6] 0.083 | [7] -0.033 | [8] -0.01 | [9] -0.112

MT-ATP6 (UniProt P00846)
inactive: erlotinib 0.207 | [1] 0.146 | [2] -0.042 | [3] -0.07 | [4] -0.078 | [5] -0.391 | [6] -0.048 | [7] -0.017 | [8] -0.073 | [9] -0.042

NDUFS7 (UniProt O75251)
inactive: erlotinib 0.129 | [1] -0.011 | [2] 0.039 | [3] -0.011 | [4] 0.062 | [5] 0.038 | [6] -0.052 | [7] 0.035 | [8] 0.045 | [9] 0.011
